# The list is not random: actives were taken first. Their share in the collection is about 9.3%.
# Rab9 promoter act – activators of Rab9 promoter | Potency, µM (top dose mostly 9.22 µM), inactives show at the top dose activation, negative = inhibition, actives largely listed as activators | Huh7 Rab9 promoter-luciferase reporter, luminescence, 24 h | AID 485297 | 320,000 tested, 2.8% active; further: % of control where 0% means no effect; nearly all actives have a fitted effect of over 60% in size
#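 Rab9 promoter-driven luciferase in stably transfected Huh7 cells; 1500 cells/well rested 2 h, exposed to compound in DMSO for 24 h at 37 °C, 5% CO2. Luminescence read 10 min after adding luciferase reagent at ambient temperature.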
# ELG1 DNA repair – ELG1-dependent DNA repair inhibition | HEK293T ELG1-luciferase reporter, luminescence, 16 h; DNA damage induced by 5-fluorouridine | Potency, µM (titrated, usually from 46.1 µM), for the others: at the top dose activity change, negative = inhibition, most hits filed as inhibitors | 330,000 tested, 2.3% active; further: on the % scale 0 is the no-effect control and ±100 the full control effect; nearly all actives have a fitted effect of over 55% in size
#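 Quantitative HTS, concentration-response format. 2,000 cells/well co-treated with 5-fluorouridine and compound, 16 hr in 5% CO2 at 37 °C; ONE-Glo luminescence read after 30 min.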
# SMN2 splice up – enhancers of SMN2 splice variant expression. Potency, µM (doses to about 46.1 µM), inactives show at the highest dose activity change, positive = activation, usual class: activators. AID 1458. 210,000 tested, 2.8% active. HEK293 SMN2-luciferase splicing reporter, luminescence, 30-36 h; further: % of control where 0% means no effect; nearly all actives have a fitted effect of over 55% in size
#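 HEK293 cells carry an SMN2 […]–luciferase reporter in which exon 7 inclusion puts luciferase in frame. Cells were plated 10-12 h before compound addition, then incubated 30-36 h at 37C. ONE-Glo luminescence was read; sodium butyrate at 4.5 mM final served as control.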
# NPC1 prom act – activators of NPC1 promoter; Huh7 NPC1 promoter luciferase reporter, 24 h; Potency, µM (series often up to 9.22 µM), inactives show at the highest dose activation, most hits filed as activators; 320,000 tested, 2.4% active; AID 485313; further: % of control where 0% means no effect; nearly all actives have a fitted effect of over 60% in size
#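 Huh7 reporter cells (NPC1 promoter driving luciferase) are dosed with compound for 24 h at 37 °C, 5% CO2; luciferase detection reagent is then added and luminescence measured after 10 min at ambient temperature.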
# ELG1 genotoxic – induces genotoxicity in HEK293T cells with luciferase-tagged ELG1. HEK293T ELG1-luciferase reporter, luminescence, 16 h. 330,000 tested, 1.3% active. Potency, µM (top dose mostly 46 µM), for the others: at the top dose activity change, positive = activation, most hits filed as activators; further: % of control where 0% means no effect; nearly all actives have a fitted effect of over 60% in size
#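 After overnight (16 hr) compound treatment at 37 °C, ELG1-luciferase HEK293T cells were lysed with ONE-Glo; luminescence quantified 30 min later at room temperature.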
# FLuc modulator – firefly luciferase modulation, counter-screen for miR-21 project; P08659; purified FLuc, Km substrates, luminescence inhibition; Potency, µM (highest dose often 57.5 µM), inactives show at the top dose activity change, negative = inhibition, actives largely listed as inhibitors; 360,000 tested, 6.9% active; AID 588342;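 further: plate controls were vehicle for no effect and reference inhibitor for full effect; nearly all actives have a fitted effect of over 55% in size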
# Target sequence (P08659 whole entry, looked up): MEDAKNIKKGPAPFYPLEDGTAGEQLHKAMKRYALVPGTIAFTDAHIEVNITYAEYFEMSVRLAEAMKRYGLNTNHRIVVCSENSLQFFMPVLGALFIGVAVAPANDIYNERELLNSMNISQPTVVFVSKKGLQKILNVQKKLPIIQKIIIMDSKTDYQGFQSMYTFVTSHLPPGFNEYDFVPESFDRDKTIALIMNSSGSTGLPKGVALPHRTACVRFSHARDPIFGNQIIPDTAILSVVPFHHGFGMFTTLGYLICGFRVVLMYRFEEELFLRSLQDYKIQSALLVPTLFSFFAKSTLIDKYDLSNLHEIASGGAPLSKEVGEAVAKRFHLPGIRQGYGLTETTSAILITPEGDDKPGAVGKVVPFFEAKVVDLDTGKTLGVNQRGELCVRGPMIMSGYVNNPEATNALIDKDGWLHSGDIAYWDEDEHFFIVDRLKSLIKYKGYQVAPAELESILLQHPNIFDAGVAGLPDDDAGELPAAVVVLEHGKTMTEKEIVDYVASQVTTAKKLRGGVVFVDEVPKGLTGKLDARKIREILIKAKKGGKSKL
#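 Purified P. pyralis luciferase, 10 nM final, with Km-level 10 uM D-luciferin and 10 uM ATP in 50 mM Tris acetate pH 7.5, 10 mM Mg acetate, 0.01% Tween-20, 0.05% BSA; 6-point qHTS titration about 60 µM downward; luminescence read.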
# Starred values were filed as active, the others as inactive; ? = inconclusive; / = no result given; [ ] = remark or other dose. The call rests on the fitted dose curve; in most records, active means well fitted curve in the direction sought with a large enough effect; inconclusive means small, poorly fitted or top-dose-only effect, or another doubt; inactive means no such curve, though single readings can be large; an effect the other way counts as inactive or inconclusive. Potency means the concentration at half of the fitted maximal effect.
SMILES,Rab9 promoter act,ELG1 DNA repair,SMN2 splice up,NPC1 prom act,ELG1 genotoxic,FLuc modulator
C=CCc1cccc2cc(-c3nc4ccc(C)cc4[nH]3)c(=O)oc12,/,/,/,/,/,-17%
CC(/C=N/NC(=O)c1cccc(F)c1)=C\c1ccccc1,0.4µM*,?,/,0.5µM*,?,2.4µM*
N/C(=N\OC(=O)C1CCCCC1)c1ccccn1,19%,?,12%,25%,?,2.4µM*
Cc1ccc2oc(-c3cccc(NC(=S)NC(=O)c4cccs4)c3)nc2c1,22%,?,1%[1.84 µM],24%,?,11µM*
Cc1noc(C)c1CSCC(=O)N1CCN(c2ccc([N+](=O)[O-])cc2)CC1,-16%,21µM*,-83%,-3%,-9%,-1%
O=C(Nc1ccc2nc(-c3ccc(Br)o3)[nH]c2c1)c1cccs1,23%,9%,-13%,0%,-1%,4.3µM*
COc1c(C)cc(C(=O)C2CCCN(C(=O)c3snnc3C)C2)cc1C (configuration not stated),-3%,?,/,-2%,1%,-1%
O=C(CSc1ncccn1)N1CCCc2ccccc21,-3%,?,0%,0%,29%,0%
O=C(OCCOc1ccccc1)c1n[nH]c2ccccc12,2.2µM*,?,/,3.5µM*,?,6µM*
C=CCNc1nc(-c2cc3ccccc3o2)cs1,0.63µM*,?,0.56µM*,1µM*,0.52µM*,0.34µM*
Cc1nc2ccc(C(=O)Nc3ccc4nc[nH]c4c3)cc2[nH]1,-4%,-6%,/,1%,-2%,?
CC(C)CN(CC(C)C)S(=O)(=O)N1CCC(C(=O)NCc2ccc3c(c2)OCO3)CC1,0%,?,-21%,-7%,-6%,-2%
CN(C)c1ccc(/C=N/NC(N)=S)cc1[N+](=O)[O-],7%,2%,27%,-1%,8%,-2%
CC(=O)N1CCCN(Cc2cn(-c3cc(C)ccc3C)nc2-c2ccccc2)CC1,-2%,-7%,/,-2%,-6%,6%
COc1ccc(C(=O)CCC(C)(C)[N+](=O)[O-])cc1OC,-7%,7%,8%,-4%,-4%,-3%
S=C(c1ccc(-c2ccc(Cl)cc2Cl)o1)N1CCCCC1,2.8µM*,?,13µM*,?,?,4.8µM*
CN(C(=O)c1ccc2c(Cl)c3c(nc2c1)CCC3)c1ccccc1,?,?,/,?,?,21µM*
O=C(Nc1ccc(CN2CCOCC2)cc1)c1ccc(Cl)cc1,?,?,/,?,?,17µM*
CCOC(=O)/C(C#N)=C/C=C1/C=CC=CN1C,?,?,/,23%,16%,?
CN(C)c1ccc(NC(=O)Cn2c(SCc3ccccc3F)nc3cccnc32)cc1,/,/,/,/,/,0%
COC(=O)Cc1ccc(NC(=S)N2CCN(C)CC2)cc1,21%,0%,?,10%,11%,5.4µM*
COc1ccc2c(c1)CCc1cn[nH]c1-2,7%,0%,/,15%,-1%,?
COc1ccc(C(=O)Nc2ccc(N3CCCCCC3)cc2)cc1S(=O)(=O)N1CCOCC1,-24%,21µM*,/,-9%,-6%,?
COc1cc(/C=N/NC(=O)c2cc3ccccc3cc2O)ccc1OCCN1CCCCC1,0%,6%,11%,2%,2%,?
C=C1/C=C(\C)C(C)(O)CC(O)CC(=O)C(O)C(O)C(C)CC(C)OC(=O)/C(C)=C/CC/C=C/C(OC)C(O)CC(C)C1 (configuration not stated),/,15µM*,/,/,-4%,/
COc1ccc(OC)c(-c2nnc3n(CCc4ccccc4)c(=O)c4ccccc4n23)c1,/,/,/,/,/,-5%

# Bioassay records as filed in PubChem BioAssay.
